# Test results published in PubChem BioAssay AID588726 (The Scripps Research Institute Molecular Screening Center, 2011).
# Where “and” joins values, the source holds several entries; their conditions need not be identical. Identical values can stand only once. The whole screen tested about 360,000 compounds, of which about 8,200 (2.3%) were called active. The entries come from a sample that favours actives as a whole. A number with no mark means an inactive call. Rule as the data show it: active = inhibition above about 27%; inactive = the rest.
# Target: Fructose-bisphosphate aldolase (Mycobacterium tuberculosis (strain ATCC 25618 / H37Rv)) (UniProt P9WQA3)
# Assay: Mtb FBA enzyme inhibitors, primary screen, biochemical, fluorescence, strain H37Rv (AID 588726);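 also: 0% = vehicle and 100% = reference inhibitor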
# Conditions: purified M. tuberculosis FBA, fluorescence read-out, at 1 µM, stronger effect = higher value
# Fructose-bisphosphate aldolase (Mycobacterium tuberculosis (strain ATCC 25618 / H37Rv)), sequence (P9WQA3 whole entry, looked up): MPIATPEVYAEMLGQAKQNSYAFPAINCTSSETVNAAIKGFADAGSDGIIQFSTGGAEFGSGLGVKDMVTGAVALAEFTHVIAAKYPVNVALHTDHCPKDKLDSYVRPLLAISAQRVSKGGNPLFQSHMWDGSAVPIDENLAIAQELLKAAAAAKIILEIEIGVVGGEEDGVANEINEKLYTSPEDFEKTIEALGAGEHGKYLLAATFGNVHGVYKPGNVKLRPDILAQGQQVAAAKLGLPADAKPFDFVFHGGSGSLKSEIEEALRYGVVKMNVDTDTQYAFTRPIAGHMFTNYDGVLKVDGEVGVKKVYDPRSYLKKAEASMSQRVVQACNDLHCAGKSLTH
row,Compound,inhibition
1,Cc1sc2nc(-c3ccccc3F)oc(=O)c2c1C,-0.79%
2,COc1cc(OC)cc(C(=O)Nc2ccc(-c3nc4ccccc4o3)c(O)c2)c1,38% (active)
3,CC(Oc1cccc(Cl)c1)C(=O)NC1CC(C)(C)NC(C)(C)C1 (centres undefined),0.76%
4,Cc1cc(S(=O)(=O)c2cc3ccc(O)c(C)c3oc2=O)ccc1F,72.4% (active)
5,COC(=O)N1CN(C(=O)OC)CN(C(=O)OC)C1,0.37%
6,O=C(NCc1ccco1)c1ccc([N+](=O)[O-])cc1Cl,3.22%
7,Nn1c(SCC(=O)Nc2nccs2)nncc1=O,-1.98%
8,Cc1ccc(-n2cc(CN(C)Cc3nccn3C)c(-c3cccc(C)c3)n2)cc1,-2.31%
9,CC(C)Cc1ccc(-c2cc3nc(NCc4cccc(Cl)c4)ccn3n2)cc1,14.9%
10,Cc1cccc(NC(=O)c2sc3nc(N4CCOCC4)c4c(c3c2N)CCCC4)c1,39.1% (active)
11,COCCNC(=O)c1ccccc1-c1nc(-c2ccccc2Cl)no1,0.39%
12,COc1ccc(CNC(=O)C[C@H]2C[C@H](C(=O)N3CCOCC3)[C@@]3(C)c4[nH]c5cc(CCC(=O)N(C)C)ccc5c4CCN3C2=O)cc1OC,-3.63%
13,CCc1ccc(Oc2coc3cc(O)ccc3c2=O)cc1,70.2% (active)
14,COC(=O)Cc1c(C)c2ccc(OCC(=O)NCc3ccc4c(c3)OCO4)cc2oc1=O,12%
15,COC(=O)Cc1nc2c(N)nc(N)nc2[nH]c1=O,159% (active)
16,CC(C)NS(=O)(=O)c1ccc(CCC(=O)N2CCOCC2)cc1,0.26%
17,COc1cccc(-c2sc3ccc(OC)cc3c2-c2ccc(OCCN3CCCCC3)cc2)c1,0.81%
18,C[C@@H]1C(c2ccc(F)cc2)=NN(c2ccc(Br)cc2)[C@H]1C(=O)N1CCOC1=O,20.3%
19,O=C(COC(=O)c1ccc(S(=O)(=O)N2CCCCCC2)cc1)Nc1ccccc1C(F)(F)F,4.5%
20,CCCc1cc(=O)oc2c(C)c(OCC(=O)N3CCC(C(=O)O)CC3)ccc12,44.1% (active)
21,O=C(CC1SC(N2CCCC2)=NC1=O)Nc1ccc(C(=O)NCCc2ccc(F)cc2)cc1 (centres undefined),-0.1%
22,Cc1cc(C(C)(C)C)oc1C(=O)N(CC(=O)NC1CCCC1)Cc1ccc(Cl)cc1,3.61%
23,CCOc1ccc(C2C(C#N)=C(N)N(N(C)C)C3=C2C(=O)CCC3)cc1 (centres undefined),-0.23%
24,N#CCC(=O)NC1CCC(CC2CCC(NC(=O)CC#N)CC2)CC1 (centres undefined),3.18%

row,Compound,inhibition
1,Cc1ccc(NC2(C#N)C(=O)Nc3ccccc32)cc1 (centres undefined),-3.14%
2,Cc1cc(C(=O)CC#N)c(C)n1-c1c(C)n(C)n(-c2ccccc2)c1=O,2.39%
3,CCC(C)(C)NC(=O)C(c1cccc(OC)c1OC)N(CC(C)C)C(=O)CCC(=O)Nc1cc(C)on1 (centres undefined),-1.74%
4,C[C@H](OC(=O)n1ccnc1)[C@@H]1O[C@@]2(C)CCC[C@@H]1O2,-0.83%
5,C#Cc1ccc(NC(=O)C2(C)CCN2C(=O)Cc2ccc(-c3ccccc3)cc2)cc1 (centres undefined),-1.12%
6,CCOC(=O)c1cc(=O)c2ccc(OCc3ccccc3)cc2o1,2.55%
7,CCOC(=O)CCCCCC(=O)Nc1ccc2c(c1)CC(=O)N([C@@H](C)CO)C[C@H](C)[C@@H](CN(C)Cc1ccccc1)O2,1.41%
8,Cc1ccccc1NC(=O)CCNS(=O)(=O)c1ccc2[nH]c(=O)oc2c1,-4.94%
9,CN(Cc1ccc(C(F)(F)F)cc1)C(=O)[C@H]1O[C@@H](n2cnc3c(N)ncnc32)[C@H](O)[C@@H]1O,-0.98%
10,c1cnc(NC2C3CC4CC(C3)CC2C4)nc1 (centres undefined),1.67%
11,COCCNC(=O)/C(C#N)=C/c1nc(N(C)C)n(-c2ccc(F)cc2)c1Cl,0.71%
12,CC(C)CN(C(=O)CSc1ncnc2sccc12)C1CCS(=O)(=O)C1 (centres undefined),2.25%
13,Cc1ccc2nc(/C(C#N)=C\c3ccc(OC(=O)c4cccs4)cc3)[nH]c2c1,36.1% (active)
14,CC(=O)Oc1c(C(=O)c2nnc(C)o2)c(=O)n(Cc2ccccc2)c2ccccc12,8.77%
15,COCc1cc(=O)[nH]c2cc(NC(=O)C(F)(F)F)c(C)cc12,31.5% (active)
16,CC/C(=C\c1ccc(Cl)cc1)c1ccncc1,-2.63%
17,CCCCCn1c(SCCC(C)C)nc2c1c(=O)[nH]c(=O)n2C,-1.96%
18,O=C(O)Cc1sc(-c2ccc(C(=O)O)cc2)nc1-c1ccccc1,37% (active)
19,c1ccc(CSc2ncnc3c2sc2nc(N4CCOCC4)c4c(c23)CCCC4)cc1,3.1%
20,Cc1cc(C)n(-c2nc(O)cc(=O)[nH]2)n1,-2.32%
21,O=C(NNc1c2ccccc2nc2ccccc12)c1cc2ccccc2cc1O,-10.4%
22,O=C1[C@@H](c2ccccc2)[C@@H](c2ccccc2)N1c1cccnc1,4.74%
23,N#Cc1cccc(OC(=O)c2ccc3c(=O)n4c(nc3c2)CCC4)c1,1.39%
24,CCCCSc1nnc(-c2ccc(C)cc2)o1,3.13%

row,Compound,inhibition
1,CN(CCOc1ccccc1)C(=O)c1cc(-c2ccco2)nc2ccccc12,29.6% (active)
2,Cc1ccc(NC(=O)CCCNC(=O)c2ccc(Cl)cc2)cc1S(=O)(=O)N1CCOCC1,1.07%
3,CCc1cc(C(c2ccccc2OC)N2CCOCC2)c(NC(=O)c2ccccc2)s1 (centres undefined),-1.6%
4,CC(=O)Nc1ccc(S(=O)(=O)Nc2ccc(-c3ccc4nnc(C)n4n3)cc2)cc1,-1.85%
5,COc1ccc(CCN2CC(C(=O)OCC(=O)NCc3ccccc3Cl)CC2=O)cc1OC (centres undefined),-0.32%
6,Cc1c(C)n2c(SCC(=O)N3CCCC3)nnc2[nH]c1=O,-0.46%
7,CN(C(=O)CSc1nnc(-c2c[nH]c3ccccc23)o1)C1CCS(=O)(=O)C1 (centres undefined),0.37%
8,COc1ccc(CCNC(=O)c2ccc(NC(=O)CC3SC(N4CCCCC4)=NC3=O)cc2)cc1OC (centres undefined),1.72%
9,Cc1cc(C(F)(F)F)c(C#N)c(SCC(=O)NC2CC2)n1,1.94%
10,CCN(CC)c1ccc(C(=O)c2cnc(/N=C/N(C)C)s2)cc1,-0.9%
11,Cc1ccc(S(=O)(=O)Nc2ccc(F)c(S(=O)(=O)N3CCOCC3)c2)cc1,-0.06%
12,C=CCn1c(P(C)(=O)O)nc2ccccc21,1.11% and 4.28%
13,COc1ccccc1-c1oc2ccccc2c1C#CCCCCO,30.8% (active)
14,Cc1ccc(C)c(Cn2cnc3c(oc4ccccc43)c2=O)c1,-1.54%
15,Cc1cc(C)cc(NC(=O)Cn2cnc3c(nnn3Cc3ccc(F)cc3)c2=O)c1,1.33%
16,CNc1ccc(SC#N)cc1,2.17%
17,COc1ccc(OC)c(NC(=O)C2CCCN2S(=O)(=O)c2ccc3c(c2)CC(C)N3C(C)=O)c1 (centres undefined),-1.84%
18,CCCN(C(=O)CSc1nnnn1C)c1c(N)n(Cc2ccccc2)c(=O)[nH]c1=O,9.36%
19,CN1CCN(Cc2ccc(OC(F)(F)F)cc2)CC1,-3.02%
20,Cc1ccc(C2=NN(C(=O)CSc3nc(N)cc(N)n3)C(c3ccco3)C2)cc1 (centres undefined),0.79%
21,COc1cccc(N(CC(=O)NC2CCCC2)C(=O)Cn2nnc(-c3ccc(C)o3)n2)c1,2.95%
22,CCOC(=O)c1cc2cc(C)ccc2[nH]1,31.8% (active)
23,Cc1ccc(N2C(=O)C3N=NN(CC(=O)N4N=C(c5cccc6ccccc56)CC4c4ccccc4)C3C2=O)cc1 (centres undefined),11.4%
24,COc1ccc(C2=NS(=O)(=O)N(C)C(C(=O)N(C)Cc3ccccc3)=C2)cc1,4.86%

row,Compound,inhibition
1,COc1ccccc1NC(=O)CCC(=O)OC(C)C(=O)c1ccccc1 (centres undefined),2.76%
2,Cc1ccc(C2=Nc3c(ccc4ccccc34)C(c3ccncc3)=NN2)cc1,1.27%
3,O=C(Nc1cccc2ccccc12)N1CCC2(CC1)OCCO2,44.6% (active)
4,Cc1cccc(C)c1NC(=O)c1ccc(CN2CCc3ccccc3C2)cc1,1.47%
5,CC(Oc1ccc2c(-c3ccccc3)cc(=O)oc2c1)C(=O)NC(Cc1c[nH]c2ccccc12)C(=O)O (centres undefined),-3.79%
6,COc1cccc2[nH]c(C(=O)NCCc3ccccc3)cc12,33.2% (active)
7,COc1ccc(C(=O)NC2CCN(C(=O)Nc3ccc(F)cc3)CC2)cc1,-0.69%
8,Cc1nc(SC(C)C)[nH]c(=O)c1Cc1ccccc1,0.91%
9,COc1ccccc1C(=O)Nc1ccc(OCc2nnc3c4ccccc4c(C)nn23)cc1,1.57%
10,CC(Oc1cc2oc(=O)c3c(c2cc1Cl)CCCC3)C(=O)NCc1ccncc1 (centres undefined),26.1%
11,CC(=O)N1CCC(C(=O)Nc2nc(-c3ccccc3)ns2)CC1,-0.01%
12,O=C(NCc1cccc(Cl)c1)C1CCN(c2nnc(N3CCCC3=O)s2)CC1,-1.53%
13,Cc1cc(=O)oc2c1ccc1ccccc12,37% (active)
14,Cc1cc(C(=O)NNC(=O)c2cccc(S(=O)(=O)N3CCOCC3)c2)c2ccccc2n1,-2.38%
15,CCOC(=O)C1CCCN(C(=O)c2ccc(CS(=O)(=O)c3ccc(Br)cc3)o2)C1 (centres undefined),1.86%
16,COc1ccc(CCNC(=O)c2ccccc2-c2ccccc2C(=O)O)cc1OC,2.28%
17,CCOC(=O)N1CCN(C(=O)c2cc3c(ccc4ccccc43)oc2=O)CC1,48.8% (active)
18,COCC(=O)N(C)[C@H]1C[C@H]2c3cc(Oc4ccccc4C)ccc3CCN2C(=O)[C@H]1[C@H](C)O,0.95%
19,CCOC(=O)c1c(C)[nH]c(C(=O)COc2ccc3c(c2)OCO3)c1C,6.18%
20,COc1ccc(C2CC(c3cccs3)Nc3nnnn32)cc1 (centres undefined),2.13%
21,CC(=O)NC1=NC(=O)CS1,3.59%
22,CC(C)C(OC(=O)c1cccs1)C(=O)NC1CCCCC1 (centres undefined),3.33%
